# Laboratory results as given in PubChem BioAssay AID2314 (National Center for Advancing Translational Sciences (NCATS), 2010).
# Hit rate of the full screen: of about 300,000 compounds, about 37,000 (12%) were called active. Only a selection was taken, and actives are over-represented in it overall. Unmarked numbers belong to inactive results. No stated cut-off is given here; in the data, active means max response mostly above about 13% (no sharp cut-off); inactive means mostly below about 14%.
# Assay: Cycloheximide Counterscreen for Small Molecule Inhibitors of Shiga Toxin; further: read at 38.3 µM for the half of the compounds with a filed dose; 0% is about no effect
# Conditions: cell reporter, cycloheximide protein synthesis inhibition counterscreen; stronger effect = higher value
row,SMILES,max response
1,CCCc1ccc(OCCNC(=O)c2ccccc2Br)cc1,16.2% (active)
2,O=C(CC(=O)N/N=C\c1cccc(Cl)c1Cl)NCc1ccccc1,8.71%
3,COc1cc(N=Cc2c(O)c3ccccc3oc2=O)c(OC)cc1Cl,0.554%
4,O=C(O)c1cc(S(=O)(=O)NC2CCCc3ccccc32)ccc1O (configuration not stated),1.09%
5,O=S(=O)(NCCCCCCNS(=O)(=O)c1c(F)cccc1F)c1ccc2c(c1)OCCO2,-6.04%
6,O=c1[nH]c(-c2cccs2)nc2ccccc12,20%
7,O=C(Nc1c(-c2ccccc2)nc2c(Br)cc(Br)cn12)c1ccco1,14.7%
8,COc1ccc(-c2nn(-c3ccccc3)cc2/C=C2/SC(=S)N(CCCC(=O)O)C2=O)c(C)c1,-2.33%
9,Fc1ccc(CNCc2ccc(Br)cc2)cc1,2.17%
10,COc1ccc2c(c1)C(NS(=O)(=O)OCC(Cl)(Cl)Cl)CCC2 (configuration not stated),0.921%
11,O=C(Nc1ccccc1F)c1ccc2c(c1)OCO2,41.4% (active)
12,O=C(Nc1cccc(O)c1)c1ccc(C(=O)c2ccccc2)o1,40.5% (active)
13,O=C1NC(c2ccccc2)Oc2ccccc21 (configuration not stated),-1.34%
14,CCOC(=O)c1cn[nH]c1NC(=S)Nc1ccccc1,67.1% (active)
15,CC(=O)[C@@]12O[C@@H]1C[C@H]1[C@@H]3CC[C@H]4C[C@@H](O)CC[C@]4(C)[C@H]3CC[C@@]12C,-5.5%
16,C=CCN(C(=O)c1cc(C)cc(C)c1)C1(C(=O)Nc2ccccc2)CCN(C(C)C)CC1,7.82%
17,CCc1cc(C(N)=O)c(NC(=O)c2ccc(OC)cc2)s1,19.3% (active)
18,O=C(Nc1cccc([N+](=O)[O-])c1)N1CCc2ccccc2C1,51.1% (active)
19,CSc1ccccc1NC(=O)c1ccc2c(c1)CCN2S(C)(=O)=O,43.6% (active)
20,COC(=O)Cn1cnc2scc(-c3ccc(C)c(C)c3)c2c1=O,-2.51%
21,COc1ccc(NC(=O)C2C3CCC(O3)C2C(=O)O)cc1OC (configuration not stated),-2.93%
22,COc1cc(C(=O)N2CCN(C3CCC(C)CC3)CC2)cc(OC)c1OC (configuration not stated),-0.901%
23,Cn1c(=O)c(=O)n(C)c2cc(S(=O)(=O)CCC(=O)N3CCCCC3)ccc21,-2.58%
24,S=C(Nc1cccc(Cl)c1)Nc1ccc2c(c1)OCCO2,42.2% (active)
25,O=C1CN(C(=O)c2cc(F)cc(F)c2)c2ccccc2N1,-6.12%

row,SMILES,max response
1,CC(C(=O)N1CCN(c2ccccc2F)CC1)c1ccc([N+](=O)[O-])cc1 (configuration not stated),-0.676%
2,COc1ccc(N(C)S(=O)(=O)c2ccc3c(c2)CC(C)N3C(=O)C2CC2)c(OC)c1 (configuration not stated),3.16%
3,Cc1cc(C)nc(SC2CCCCC2NS(=O)(=O)c2ccc(Cl)cc2)n1 (configuration not stated),-1.57%
4,O=C(Nc1ccc(CN2CCOCC2)cc1)c1cc(Cl)ccc1Cl,-1.65%
5,CNC(=O)c1cccc2nc3ccccc3nc12,1.67%
6,CC(=O)Nc1ccccc1NC(=O)c1cc(C)cc(C)c1,-1.4%
7,Nc1scc(-c2ccncc2)c1Cl,26% (active)
8,O=C(c1ccc(F)cc1)N1CCCC(C(=O)N2CCCCC2)C1 (configuration not stated),-3.54%
9,O=C(O)CSCC(=O)Nc1cccc(C(F)(F)F)c1,-6.91%
10,COc1cc2c(cc1OC)CC1(CCCCC1)N=C2,-2.87%
11,Cc1nc2ccccc2c(=O)n1NC(=O)c1ccc(Cl)c([N+](=O)[O-])c1,-5.07%
12,COc1ccc(CN2CCN(Cc3cn(C)nc3-c3ccccc3)CC2CCO)c(C)c1C (configuration not stated),7.91%
13,CC1CCN(CCCNC(=O)CN2C(=O)CSc3ccc(S(=O)(=O)N4CCCCC4)cc32)CC1,-0.237%
14,CC(C)(C)n1ncc2c(=O)n(Cc3ccc(Cl)cc3)cnc21,11.3%
15,CC1CN(c2nc(Nc3ccccc3)nc(N)c2[N+](=O)[O-])CC(C)O1 (configuration not stated),1.21%
16,Cc1ccc(-c2nc(C)sc2CC(=O)O)cc1,-1.04%
17,COc1cccc(NC(=O)COC(=O)CCOc2ccccc2OC)c1,-1.24%
18,C/C(=N/NC(=S)Nc1ccccc1)c1ccc2c(c1)OCO2,33.6% (active)
19,CCc1nc(N2CCN(c3nc(C)cc(C)n3)CC2)c2oc3ccccc3c2n1,2.99%
20,CCOC(=O)c1c(NC(C)=O)sc2c(O)c(Br)ccc12,-7.21%
21,COc1cc2ccccc2cc1C(=O)Nc1ccc(N2CCOCC2)cc1,8.83%
22,Cc1ccc(-n2nc3c(c2NC(=O)c2ccc4c(c2)OCO4)CSC3)c(C)c1,-1.7%
23,O=C(Cc1cccc2ccccc12)NNC(=O)Nc1ccc(Cl)cc1,28.4% (active)
24,CCC(=O)c1c[nH]c(C(=O)NCC2CCCO2)c1 (configuration not stated),-0.953%
25,O=C(CN1CCN(c2ccccc2)CC1)Nc1ccc(F)cc1,0.655%

row,SMILES,max response
1,CC1CCCCC1NC(=O)C1CCCN1S(=O)(=O)c1cccc2nsnc12 (configuration not stated),3.55%
2,CC(CN1CCOCC1)c1ccccc1 (configuration not stated),2.67%
3,O=C(OCc1ccc([N+](=O)[O-])cc1)C1CC(=O)N(Cc2ccccc2Cl)C1 (configuration not stated),5.26%
4,Cn1c(=N)n(CC(O)c2cccs2)c2ccccc21 (configuration not stated),-3.56%
5,CN(C)CCCNC(=O)/C=C/c1ccc(OCc2c(F)cccc2Cl)cc1,-2.24%
6,Cc1ccc(SCc2c(C(=O)N/N=C/C3CC=CCC3)nnn2-c2nonc2N)cc1 (configuration not stated),-2.54%
7,O=S(O)S(=O)(=O)O,-2.81%
8,O=C(CCN1c2ccccc2Sc2ccccc21)Nc1ccccc1,9.13%
9,Cc1cccc(C)c1NC(=O)C1(C)c2cccc[n+]2CC(=O)N1Cc1cccs1 (configuration not stated),-1.89%
10,CCOC(=O)CN(C)S(=O)(=O)c1ccc(-c2cc(C(=O)OC)sc2C(F)(F)F)cc1,4.79%
11,C#CC(CCN1CCCCC1)(OC)c1ccccc1 (configuration not stated),-1.93%
12,COc1cc(NC(=O)CCNC(=O)Cn2ccc3ccccc3c2=O)cc(OC)c1OC,-5.95%
13,CCc1ccc(-c2nc(SCC(=O)NC3CCCC3)n[nH]2)cc1,18.2% (active)
14,Oc1ccc(-c2nncn2-c2ccccc2)cc1,1.52%
15,N=C1C(c2nc3ccccc3s2)=C(O)CN1NC(=O)c1ccc([N+](=O)[O-])cc1,38.2% (active)
16,O=C(CSc1nc2ccccc2[nH]1)c1cccs1,47.2% (active)
17,COc1ccc(/C(C)=N\NC(=O)c2ccc(-c3ccccc3)cc2)c(F)c1,0.503%
18,O=C(NC(=S)Nc1ccc(Cl)cc1Cl)C1CC1,39.5% (active)
19,OCCN(Cc1ccccc1)Cc1ccc(Cl)cc1,-2.21%
20,Cc1noc(C)c1COc1ccc2ccc(=O)oc2c1,-2.41%
21,COc1ccc(NS(=O)(=O)c2cc(NC(=O)CC(=O)c3ccc([N+](=O)[O-])cc3)ccc2C)cc1,-3.18%
22,CCc1cc(C(=O)c2ccc(OC)cc2)c(NC(=O)CN2CCN(C)CC2)s1,-1.85%
23,CCOc1ccc(C(=O)Nc2ccncc2)cc1,23.7% (active)
24,CCOC(=O)C1=C(c2ccccc2)NC(=O)NC1c1cc(OC)c(OC)cc1OC (configuration not stated),1.07%
25,CCCCNC(=O)C1(O)c2ccccc2NC(=O)N1c1ccc(Cl)cc1 (configuration not stated),7.78%

row,SMILES,max response
1,COc1ccc(CN(C)C(=S)Nc2ccc(Cl)cc2Cl)cc1,-0.677%
2,O=C(Nc1cccc(Cl)c1Cl)c1ccccc1NC(=O)C1CC=CCC1C(=O)O (configuration not stated),26.8% (active)
3,Cc1ccc(NC(=S)N(CCN(C)C)Cc2cccs2)cc1C,-3.5%
4,COC(=O)C(C(=O)Nc1cccc(C)n1)C1CCCCCC1 (configuration not stated),0.569%
5,O=C(CN(c1ccc2c(c1)OCCO2)S(=O)(=O)c1ccccc1)Nc1ccc2c(c1)OCO2,11.4%
6,CCCOC(=O)c1cc2ccccc2oc1=O,11.4%
7,COc1ccccc1N1CCN(C(=O)CSc2ncnc3c2cnn3-c2ccc(C)c(C)c2)CC1,44.7% (active)
8,CCC(C)(C)NC(=O)C(c1ccc(OC)cc1)N(C(=O)CCC(=O)Nc1cc(C)on1)c1ccc(OC)cc1OC (configuration not stated),-1.05%
9,O=C1c2ccccc2C(=O)c2c1cccc2N1CCN(Cc2ccccc2)CC1,1.13%
10,Fc1cccc(CSc2nnc3ccc(-c4ccncc4)nn23)c1,2.07%
11,CC(=O)N1CC(=O)N(CC(=O)Nc2ccc(Br)cc2)C1=S,-5.45%
12,Brc1ccc2c(c1)[C@H]1OCC[C@H]1[C@@H](c1cccs1)N2,8.72%
13,COc1ccc(NC(=S)SC)cc1OC,-3.14%
14,O=C(Nc1ccc(C(=O)O)cc1)/C(=C\c1ccccc1)NC(=O)c1ccc(Br)cc1,-2.74%
15,S=c1nc2ccccc2c2nc(-c3cccnc3)[nH]n12,-3.11%
16,Cn1nc(C(F)(F)F)cc1C(=O)O,-2.03%
17,CCn1c(SCc2cccc(C(=O)O)c2)nnc1-c1ccc(Cl)cc1,-1.44%
18,O=C(Nc1nnc(C2=COCCO2)o1)c1ccc([N+](=O)[O-])s1,-2.32%
19,O=C(NCCc1ccccc1)C1CC1,13%
20,CC(=O)CCS(=O)(=O)c1ccc(C)c(C)c1,27.6% (active)
21,Cc1ccc(SCCC(=O)NC(C(C)C)C(C)C)cc1,1.28%
22,CCOC(=O)c1ccc(NC(=O)c2ccc(NC(=O)C3CCCO3)cc2)cc1 (configuration not stated),13.9%
